Reference: PubChem BioAssay (Tox21)
Records with an inconclusive call do not appear. Activity calls are given as the source filed them. Unless noted, the call rests on the fitted dose curve; in most records, active means well fitted curve in the direction sought with a large enough effect in the repeat runs; inconclusive means weak or mixed curves; inactive means no such curve, though single readings can be large; an effect the other way counts as inactive or inconclusive.

How the values were obtained:
[1] = qHTS assay for small molecule agonists of the p53 signaling pathway (AID 651631; calls by dose curve; further: nearly all actives have a fitted effect of over 15% in size)
Method in brief: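 Beta-lactamase reporter activity under p53 response elements was quantified in HCT-116 cells by FRET fluorescence, following 16 h incubation with test compounds at 37 °C and 2 h substrate development at room temperature.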

[2] = qHTS assay for small molecules that induce genotoxicity in human embryonic kidney cells expressing luciferase-tagged ATAD5 (AID 651632); further: nearly all actives have a fitted effect of over 15% in size
Method in brief: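 ATAD5-luc HEK293T, 2,000 cells/well; cpd or DMSO pin-transferred; 16 hr, 37C/5% CO2; Amplite 30 min RT; luminescence.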

[3] = qHTS assay for small molecule agonists of the p53 signaling pathway - cell viability (AID 651633; calls by dose curve;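 further: p53RE-bla HCT reporter cells with a stable beta-lactamase p53 reporter; series mostly up to about 83 µM; nearly all actives have a fitted effect of over 30% in size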)
Method in brief: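 Viability counter-read: CellTiter-Glo luminescence (30 min, room temperature) in the same p53RE-bla plates. These plates had been exposed to compounds for 16 h at 37 C.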

[4] = qHTS assay for small molecules that induce genotoxicity in human embryonic kidney cells expressing luciferase-tagged ATAD5 - cell viability (AID 651634; calls by dose curve; further: nearly all actives have a fitted effect of over 25% in size)
Method in brief: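 Fluorescence from CellTiter-Fluor, reporting protease activity within live cells, served as the viability read-out. HEK293T cells carrying luciferase-tagged ATAD5 had been treated with compound for 15.5 hr at 37C.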

[5] = qHTS assay for small molecule disruptors of the mitochondrial membrane potential - cell viability (AID 720634; calls by dose curve;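 further: human HepG2 liver cancer cells; series mostly up to about 83 µM; nearly all actives have a fitted effect of over 20% in size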)
Method in brief: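 Cells: HepG2, 2,000/well, attached overnight. Compound 1 hr, 37 C/5% CO2. +m-MPI dye, +CellTiter-Glo 30 min RT. Readout: luminescence (ATP).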

[6] = qHTS assay for small molecule disruptors of the mitochondrial membrane potential (AID 720635)
Method in brief: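 Mitochondrial membrane potential tracked with Mito-MPS dye, red aggregates (ex 540/em 590 nm) against green monomers (ex 490/em 535 nm). Compound treatment 1 hr at 37C, dye 30 min in HepG2.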

[7] = qHTS assay to test for compound auto fluorescence at 590 nm (red) in HepG2 cells (AID 720674)
Method in brief: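 1 hr compound incubation on HepG2 cells, 37 C, 5% CO2; plate read ex 540 nm / em 590 nm; intensities reported as Rose Bengal sodium equivalents.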

[8] = qHTS assay to test for compound auto fluorescence at 535 nm (green) in HepG2 cells (AID 720675)
[9] = qHTS assay to test for compound auto fluorescence at 460 nm (blue) in HEK293 cells (AID 720678)
Method in brief: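 Measured: blue fluorescence (Ex 405/Em 460 nm) of compound-treated HEK293 cells, incubated overnight at 37C with 5% CO2 and scaled to triamterene equivalents.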

[10] = qHTS assay to test for compound auto fluorescence at 590 nm (red) in HEK293 cells (AID 720679)
Method in brief: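 Using HEK293 cells at 2,000 per well, the screen added 23 nL of each compound after cell attachment and incubated overnight (37C, 5% CO2). The plate reader then captured red-label fluorescence, Ex/Em 540/590nm.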

[11] = qHTS assay to test for compound auto fluorescence at 535 nm (green) in HEK293 cells (AID 720680)
[12] = qHTS assay to test for compound auto fluorescence at 460 nm (blue) in HEK293 cell free culture (AID 720681)
Method in brief: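 Blue fluorescence (Ex 405/Em 460 nm, triamterene-equivalent) was read immediately after pin transfer of compound or DMSO into medium (DMEM, 10% FBS) without cells.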

[13] = qHTS assay to test for compound auto fluorescence at 535 nm (green) in HEK293 cell free culture (AID 720682)
Method in brief: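 Each library compound, or DMSO control, is added by pintool to medium alone, comprising DMEM and 10% FBS. Emission at 535 nm following 485 nm excitation is quantified against fluorescein.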

[14] = qHTS assay to test for compound auto fluorescence at 590 nm (red) in HEK293 cell free culture (AID 720683)
Method in brief: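 Red-channel autofluorescence of compounds in culture medium (DMEM, 10% FBS), no cells, measured at 540/590 nm. Rose Bengal sodium is the reference fluorophore for equivalence.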

[15] = qHTS assay to test for compound auto fluorescence at 590 nm (red) in HepG2 cell free culture (AID 720684)
Method in brief: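 Plate contents were MEM with 10% FBS plus test compound or DMSO, no cells. Fluorescence was recorded with 540 nm excitation and 590 nm emission.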

[16] = qHTS assay to test for compound auto fluorescence at 460 nm (blue) in HepG2 cell free culture (AID 720685)
Method in brief: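 Compound (23 nL) or DMSO pinned into cell-free MEM with 10% FBS; blue fluorescence read at 405/460 nm excitation/emission, expressed as auto-fluorescence equivalency to triamterene.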

[17] = qHTS assay to test for compound auto fluorescence at 535 nm (green) in HepG2 cell free culture (AID 720686)
[18] = qHTS assay to test for compound auto fluorescence at 460 nm (blue) in HepG2 cells (AID 720687)
Method in brief: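 Blue-channel autofluorescence (Ex/Em 405/460 nm, triamterene-equivalent) was measured after 1 hr compound exposure at 37 C, 5% CO2. Cells were HepG2, plated overnight at 37 C in MEM plus 10% FBS.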

[19] = target: Glucocorticoid receptor (Homo sapiens) (UniProt P04150); experiment: qHTS assay to identify small molecule agonists of the glucocorticoid receptor (GR) signaling pathway (AID 720691; active means well fitted activation curve with a large enough effect in the signal ratio in the repeat runs, not every such curve was filed as active; the % refers to the signal ratio)
Sequence of Glucocorticoid receptor (Homo sapiens) (P04150 whole entry, looked up): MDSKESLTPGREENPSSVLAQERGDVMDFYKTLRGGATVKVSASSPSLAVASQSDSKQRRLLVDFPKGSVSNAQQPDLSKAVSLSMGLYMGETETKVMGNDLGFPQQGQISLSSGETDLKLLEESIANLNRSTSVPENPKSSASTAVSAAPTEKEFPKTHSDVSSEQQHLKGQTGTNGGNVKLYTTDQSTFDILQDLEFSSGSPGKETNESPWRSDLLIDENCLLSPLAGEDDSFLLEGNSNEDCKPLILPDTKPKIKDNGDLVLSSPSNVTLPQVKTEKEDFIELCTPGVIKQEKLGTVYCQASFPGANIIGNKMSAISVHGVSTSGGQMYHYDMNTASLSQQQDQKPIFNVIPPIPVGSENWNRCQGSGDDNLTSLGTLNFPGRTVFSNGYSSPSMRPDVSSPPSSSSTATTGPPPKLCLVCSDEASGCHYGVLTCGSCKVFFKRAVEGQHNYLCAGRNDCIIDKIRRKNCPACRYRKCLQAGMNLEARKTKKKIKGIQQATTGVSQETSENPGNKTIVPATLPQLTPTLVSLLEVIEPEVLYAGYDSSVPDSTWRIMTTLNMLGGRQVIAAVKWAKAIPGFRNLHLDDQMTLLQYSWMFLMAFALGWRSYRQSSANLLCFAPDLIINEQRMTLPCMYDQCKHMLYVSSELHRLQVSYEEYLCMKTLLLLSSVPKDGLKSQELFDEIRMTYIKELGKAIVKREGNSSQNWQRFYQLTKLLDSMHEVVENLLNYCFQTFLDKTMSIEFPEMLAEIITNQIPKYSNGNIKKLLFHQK
Method in brief: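 Fluorescence intensity from LiveBLAzer B/G FRET substrate (2 h, room temperature) reports beta-lactamase expression driven by the glucocorticoid response element in GR-bla HeLa cells after 18 h compound exposure at 37 C.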

[20] = target: Glucocorticoid receptor (Homo sapiens) (UniProt P04150); experiment: qHTS assay to identify small molecule antagonists of the glucocorticoid receptor (GR) signaling pathway (AID 720692; active means well fitted inhibition curve with a large enough effect in the signal ratio in the repeat runs, not every such curve was filed as active; the % refers to the signal ratio)
Method in brief: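 HeLa GR-bla cells; cmpd + dex 5 nM final, 18 h 37 C; LiveBLAzer B/G FRET substrate 2 h RT; fluorescence intensity read. Antagonist mode, qHTS.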

Measured: Potency

O=C(Cl)c1ccc(C(=O)Cl)cc1
inactive: all assays above

CCCCC(=O)O
inactive: all assays above

Cc1ccc(Cl)cc1
inactive: all assays above

Cc1ccccc1Cl
inactive: all assays above

O=[N+]([O-])c1cc(C(F)(F)F)ccc1Cl
inactive: all assays above

Cc1cc(C)c(O)c(C)c1
inactive: all assays above

O=Cc1ccc(CO)o1
inactive: all assays above

NC(N)=S
inactive: all assays above

CCCCCCCCO
inactive: all assays above

COc1c2ccoc2cc2oc(=O)ccc12
inactive: all assays above

C[Si](C)(C)N[Si](C)(C)C
inactive: all assays above

O=C(O)Cc1c[nH]c2ccccc12
inactive: all assays above

CCCCCCC(=O)O
inactive: all assays above

Cc1ccncc1
inactive: all assays above
